Hit rate of the full screen: of about 2,400 compounds, about 750 (31%) were called active.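 Rule for the calls: active = median signal gain over dofetilide-blocked control wells reaching their mean plus 3 SD, so readout 1 at least 0; inactive = the rest.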 Some of the results follow.
Each compound was assayed against Voltage-gated inwardly rectifying potassium channel KCNH2 (Homo sapiens) (UniProt Q12809) (assay: modulators restoring hERG flux under dofetilide – cell-based, thallium flux, duplicate retest, dofetilide IC70, confirmation (AID 1835)). Details: hERG cell line, FluxOR thallium flux, dofetilide-blocked; at 10 µM; active compounds read high.
Sequence of Voltage-gated inwardly rectifying potassium channel KCNH2 (Homo sapiens) (Q12809 whole entry, looked up): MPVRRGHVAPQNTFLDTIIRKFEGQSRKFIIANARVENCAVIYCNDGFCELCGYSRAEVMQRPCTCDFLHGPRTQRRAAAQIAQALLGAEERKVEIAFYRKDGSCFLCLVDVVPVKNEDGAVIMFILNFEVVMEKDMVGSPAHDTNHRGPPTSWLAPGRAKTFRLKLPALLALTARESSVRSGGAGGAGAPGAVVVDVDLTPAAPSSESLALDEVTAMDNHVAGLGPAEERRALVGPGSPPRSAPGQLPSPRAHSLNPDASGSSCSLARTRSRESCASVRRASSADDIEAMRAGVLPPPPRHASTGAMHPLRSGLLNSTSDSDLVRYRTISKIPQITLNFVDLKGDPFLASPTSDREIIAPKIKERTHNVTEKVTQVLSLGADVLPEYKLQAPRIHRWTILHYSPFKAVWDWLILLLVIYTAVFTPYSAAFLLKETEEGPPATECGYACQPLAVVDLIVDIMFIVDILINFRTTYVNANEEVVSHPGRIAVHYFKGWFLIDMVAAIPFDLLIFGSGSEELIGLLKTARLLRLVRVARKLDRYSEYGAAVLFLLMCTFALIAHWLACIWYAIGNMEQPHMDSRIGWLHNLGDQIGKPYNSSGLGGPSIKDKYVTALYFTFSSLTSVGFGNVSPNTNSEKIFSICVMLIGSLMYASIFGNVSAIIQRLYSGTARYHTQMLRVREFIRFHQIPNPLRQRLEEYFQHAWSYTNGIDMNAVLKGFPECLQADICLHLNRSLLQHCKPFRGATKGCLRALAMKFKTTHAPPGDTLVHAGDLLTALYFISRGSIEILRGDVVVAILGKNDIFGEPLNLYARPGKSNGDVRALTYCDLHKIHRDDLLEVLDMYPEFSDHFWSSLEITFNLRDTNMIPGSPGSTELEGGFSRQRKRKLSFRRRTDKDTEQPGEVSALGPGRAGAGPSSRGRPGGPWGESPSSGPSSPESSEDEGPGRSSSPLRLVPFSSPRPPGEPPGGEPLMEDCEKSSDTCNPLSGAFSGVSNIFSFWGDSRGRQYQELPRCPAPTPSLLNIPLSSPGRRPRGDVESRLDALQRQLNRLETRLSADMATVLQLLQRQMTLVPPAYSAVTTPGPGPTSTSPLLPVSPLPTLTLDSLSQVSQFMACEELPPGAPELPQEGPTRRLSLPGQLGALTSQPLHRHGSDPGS

| Structure (SMILES) | activity increase over dofetilide control, less the hit threshold |
| --- | --- |
| Brc1ccc(-c2noc(CCc3ccccc3)n2)cc1 | -20% (inactive) |
| FC(F)c1nnc2c(Cl)cc(C(F)(F)F)cn12 | -11% (inactive) |
| C=C(C)CNC(=S)Nc1nc2c(cc1C(=O)OCC)CCCC2 | -4% (inactive) |
| CC(C)C(=O)Nc1c(-c2ccccc2F)c(=O)c2ccccc2n1C | -6% (inactive) |
| O=[N+]([O-])c1ccc(O)c2ncccc12 | -8% (inactive) |
| Cc1cccc(OCC(=O)NC2CCCc3ccccc32)c1C (configuration not stated) | -11% (inactive) |
| O=C(NC(=S)Nc1cc(C(F)(F)F)ccc1Cl)c1ccccc1 | 1% (active) |
| CS(=O)(=O)N1CCC(C(=O)Nc2c(F)cccc2F)CC1 | -6% (inactive) |
| Fc1ccccc1NC(=S)N/N=C/c1ccccc1Br | -20% (inactive) |
| O=[N+]([O-])c1ccccc1OCCNCc1ccccc1 | 9% (active) |
| CC(=O)c1sc(-c2ccc(F)cc2)cc1NS(=O)(=O)c1ccc(C)cc1 | -14% (inactive) |
| Cn1nnnc1SCC(=O)Nc1ccccn1 | 4% (active) |
| COCCCn1c(=S)[nH]c2c(sc3ccccc32)c1=O | -3% (inactive) |
| CCc1ccc(OCC(=O)Nc2ncn[nH]2)cc1 | -29% (inactive) |
| CC1CCCCC1n1c(=S)[nH]c2ccccc2c1=O (configuration not stated) | 1% (active) |
| Cc1ccccc1OC(=O)n1c(=S)oc2cc(Cl)ccc21 | -1% (inactive) |
| O=C(NC(=S)N(Cc1ccccc1)Cc1ccccc1)c1ccccc1F | 32% (active) |
| CCC(=O)c1cc2c(C)cc(=O)oc2c(C)c1O | -13% (inactive) |
| O=[N+]([O-])c1cccc(/C=C/c2nc(C=Nc3ccccc3)c(O)o2)c1 | -13% (inactive) |
| O=C(NC(=S)Nc1ccc(N2CCCCC2)cc1)c1cccs1 | -2% (inactive) |
| COc1ccccc1Nc1nnc(SCC(=O)Nc2nc(-c3ccc(F)cc3)cs2)s1 | -24% (inactive) |

| Structure (SMILES) | activity increase over dofetilide control, less the hit threshold |
| --- | --- |
| CC(C)c1ccc(NC(=O)C2CC3CCC2C3)cc1 (configuration not stated) | -10% (inactive) |
| CC12CN3CC(C)(CN(C1)C3c1ccc3c(c1)OCO3)C2=O (configuration not stated) | -8% (inactive) |
| COc1cc(C(=S)N2CCOCC2)ccc1OC(=O)c1ccc([N+](=O)[O-])cc1[N+](=O)[O-] | -22% (inactive) |
| O=C(NC1CCCC1)c1ccc(Br)o1 | -5% (inactive) |
| Cc1nnc(SCC(=O)Nc2nccs2)n1N | -22% (inactive) |
| S=C(NCc1ccccc1)NCc1ccccc1Cl | -9% (inactive) |
| CCOC(=O)CC(=O)CSc1nc2c(C)c(C)ccc2cc1C | -7% (inactive) |
| CCN1C(=O)[C@H]2[C@@H](c3ccc(-c4ccc(OC)cc4)cc3)N[C@@](C)(C(=O)OC)[C@H]2C1=O | -4% (inactive) |
| O=C(NC(=S)N1CCc2ccccc21)c1ccc(Br)o1 | 12% (active) |
| COC(=O)c1ccc(C2C(C#N)=C(N)Oc3cc(O)ccc32)cc1 (configuration not stated) | 69% (active) |
| CCOC(=O)N/N=C\c1ccc(-c2cc(Cl)ccc2Cl)o1 | -2% (inactive) |
| Cc1cc(C(=O)NNC(=O)c2cccs2)nn1C(C)(C)C | -1% (inactive) |
| CC1CCN(c2ccc3c(c2)S(=O)(=O)c2ccccc2C3=O)CC1 | -27% (inactive) |
| COc1ccc(S(=O)(=O)N(CCc2ccccc2)CC(=O)O)cc1 | -12% (inactive) |
| Cc1ccc(NC(=O)C(=O)NNC(=O)c2ccccc2C)cc1Cl | 54% (active) |
| CCOc1ccccc1CNC(=O)CNC(=O)c1cccs1 | -24% (inactive) |
| CCCCn1c(-c2csc(C(C)C)c2)n[nH]c1=S | 8% (active) |
| Cc1cc(=O)[nH]c(=S)n1-c1ccccc1 | -14% (inactive) |
| Nc1nnc(SCC(=O)OCc2ccc(F)cc2)s1 | -27% (inactive) |
| COc1ccc(Cl)cc1C(=O)Nc1cccnc1Cl | -8% (inactive) |
| Cc1cc(Cl)ccc1OC(C)C(=O)NCCc1ccc2c(c1)OCCO2 (configuration not stated) | -16% (inactive) |

| Structure (SMILES) | activity increase over dofetilide control, less the hit threshold |
| --- | --- |
| O=C1c2ccccc2C(=O)N1CCc1nc(-c2ccccn2)no1 | -12% (inactive) |
| CNC(=O)COC(=O)c1cccc(S(=O)(=O)N2CCN(c3ccc(F)cc3)CC2)c1 | -20% (inactive) |
| O=C(NC(=S)Nc1ccccc1)c1cccs1 | 12% (active) |
| CCOC(=O)Cc1nc2ccccc2o1 | 5% (active) |
| CCOc1ccc(/C=C2/SC(=O)NC2=S)cc1 | 92% (active) |
| CCSc1nnc(NC(=O)CC(C)C)s1 | 3% (active) |
| O=C(O)c1cc(/C=N\O)ccc1OCc1ccccc1 | -9% (inactive) |
| Nc1nonc1C(=O)N1CCCC1 | -9% (inactive) |
| CC1CCN(C(=S)NC(=O)c2cccs2)CC1 | 10% (active) |
| COc1cccc(N2CC(C(=O)Nc3nnc(SCC(=O)NCC4CCCO4)s3)CC2=O)c1 (configuration not stated) | -4% (inactive) |
| CCOC(=O)C1=C(O)c2ccccc2C(=O)/C1=C\c1ccc(CC)cc1 | 28% (active) |
| CC(C)c1ccc(/C=N/n2c(COc3ccccc3)n[nH]c2=S)cc1 | 3% (active) |
| O=C(Nc1ccc(N2CCN(C(=O)c3ccc(Cl)cc3)CC2)cc1)c1ccc([N+](=O)[O-])o1 | -11% (inactive) |
| COc1ccc(CS(=O)(=O)CC2(O)CCN(C(=O)c3cccc(C(F)(F)F)c3)CC2)cc1 | -27% (inactive) |
| COC(=O)CSc1nc2c(c(-c3ccc(C)o3)c1C#N)CCCC2 | -18% (inactive) |
| COc1ccc(-n2nc(C)cc2Nc2ccccc2C(=O)O)cc1 | 31% (active) |
| O=C1c2ccccc2C(=O)N1Cc1nc2ccccc2c(=O)n1CCCn1ccnc1 | -25% (inactive) |
| COc1cccc(C(=O)NNC(=O)C(=O)Nc2ccc(OC)cc2OC)c1 | 19% (active) |
| CCC(c1nnc(SCC(=O)NCCc2ccc(Cl)cc2Cl)o1)N(C)C (configuration not stated) | -16% (inactive) |
| CC(=O)NCCc1nc2cc(NC(=O)c3ccc(Cl)cc3)ccc2n1C | -9% (inactive) |

Source: PubChem BioAssay AID1835 (Johns Hopkins Ion Channel Center, 2009)
